Source: PubChem BioAssay (NCI)
The panel holds about 79,000 compounds, 15% with a hit somewhere; the sample as a whole holds those more often. No stated cut-off is given here; in the data, active means growth inhibition above about 70%; inactive means the rest.

Legend:
[1] = NCI Yeast Anticancer Drug Screen. Data for the rad50 strain (AID 155);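 further: 0% = growth of vehicle-only cultures of the same strain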; conditions: S. cerevisiae rad50 strain growth inhibition; at 50.0 µM; stronger effect = higher value
Procedure, shortened: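 Readout: growth inhibition relative to vehicle-treated cultures. Compound exposure was carried out in a genetically defined yeast strain deficient in DNA damage repair.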

[2] = NCI Yeast Anticancer Drug Screen. Data for the mec2-1 strain (AID 157); conditions: S. cerevisiae mec2-1 strain, at 50.0 µM, stronger effect = higher value
Procedure, shortened: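 Each compound was tested on mec2-1 yeast, a strain altered in DNA damage repair or cell cycle control. Growth inhibition is reported relative to vehicle.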

[3] = NCI Yeast Anticancer Drug Screen. Data for the sgs1 mgt1 strain (AID 161);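 further: 0% = growth of cultures given vehicle only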; conditions: S. cerevisiae sgs1 mgt1 strain, at 50.0 µM, stronger effect = higher value
Procedure, shortened: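 Genetically altered yeast, compound exposure, growth inhibition relative to vehicle.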

[4] = NCI Yeast Anticancer Drug Screen. Data for the cln2 rad14 strain (AID 165);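 further: 0% = growth equal to vehicle treated cultures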; conditions: S. cerevisiae cln2 rad14 strain, at 50.0 µM, stronger effect = higher value
Procedure, shortened: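 Test compounds were added to cln2 rad14 yeast cultures; inhibition of growth was then determined by comparison with vehicle treatment.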

[5] = NCI Yeast Anticancer Drug Screen. Data for the bub3 strain (AID 167); conditions: S. cerevisiae bub3 mutant strain, at 50.0 µM, stronger effect = higher value
Procedure, shortened: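 Readout: yeast growth inhibition, expressed relative to vehicle-only wells. The test organism is a mutant strain from a panel with lesions in DNA repair or checkpoint genes.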

[6] = NCI Yeast Anticancer Drug Screen. Data for the mlh1 rad18 strain (AID 175); conditions: S. cerevisiae mlh1 rad18 strain growth inhibition; at 50.0 µM; stronger effect = higher value
Procedure, shortened: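 Inhibition values reflect reduced growth of mutant yeast versus vehicle-treated controls following compound exposure; the mutations affect DNA damage repair.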

Measured: growth inhibition

O=c1c2cc(Cl)ccc2on1CN1CCOCC1
inactive: [1] 3.4% | [2] 11.4% | [3] 17% | [4] -3.9% | [5] 5.4% | [6] 5.8%

CSc1nc(N)n2nc(C)cc2n1
inactive: [1] -9.3% | [2] -13.7% | [3] 10.2% | [4] 6.9% | [5] 33.3% | [6] -3.8%

CCCCCCCCCCNCC(=O)O
inactive: [1] -11.1% | [2] -16.6% | [3] -1.65% | [4] -7.6% | [5] -1.6% | [6] -8.95%

NC(=O)NC(Cc1ccccc1)(C(=O)O)c1ccccc1 (stereo not drawn)
inactive: [1] 6.55% | [2] 6.15% | [3] 35.9% | [4] -0.75% | [5] 24.4% | [6] 20.4%

Cc1ccc(C(=O)C[N+]2(C)CCOCC2)cc1
inactive: [1] 15.8% | [2] -7.5% | [3] 16.6% | [4] -21.9% | [5] 8.4% | [6] 20.4%

C/C=C\C(=O)OC1CCC(C2CCCCC2)CC1 (stereo not drawn)
inactive: [1] 25.3% | [2] 9.3% | [3] 14.8% | [4] 1.25% | [5] 56.6% | [6] -2.15%

NC(=O)NNCc1ccccc1
inactive: [1] -9.35% | [2] -0.3% | [3] -27.2% | [4] -17.4% | [5] -5.6% | [6] -53.8%

Fc1ccc(-c2ccc(F)cc2)cc1
inactive: [1] -18.6% | [2] -15.4% | [3] -12.1% | [4] -44.9% | [5] -6.8% | [6] -23.1%

C[CH2][Ge]([CH2]C)([CH2]C)[O]C(=O)CCC(=O)[O][Ge]([CH2]C)([CH2]C)[CH2]C
inactive: [1] -2.1% | [2] -2.9% | [3] -3.7% | [4] -66.7% | [5] -0.45% | [6] 14.7%

Nc1nc(CCC(=O)Nc2cccc(C(F)(F)F)c2)cc(-c2cccc3ccccc23)n1
inactive: [1] -15.2% | [2] 17.4% | [3] 29.1% | [4] 0.8% | [5] 23.1% | [6] 2.3%

N#C/C=C/c1cccc(Cl)c1
inactive: [1] 39.1% | [2] 7.9% | [3] 1.9% | [4] 14.3% | [5] 14.3% | [6] 16.9%

O=C(NNCCO)C(O)C(O)C(O)C(O)CO (stereo not drawn)
inactive: [1] -31.4% | [2] 7.15% | [3] 2.95% | [4] 5.25% | [5] -4.7% | [6] 13.2%

O=C(CC1(O)CCCCC1)Nc1ccccc1
inactive: [1] 1.9% | [2] -8.45% | [3] -8.4% | [4] -54.6% | [5] 4.6% | [6] -13.1%

O=C(COc1ccc(Cl)cc1)NCCOC(=O)COc1ccc(Cl)cc1
inactive: [1] 37.5% | [2] 20.4% | [3] 12.2% | [4] 18.2% | [5] 21.3% | [6] 52.3%

Cc1cccc(C)c1NC(=O)CNc1ncccn1
inactive: [1] -14.3% | [2] 1% | [3] 3.7% | [4] -4.7% | [5] 19.1% | [6] 4.65%

CCCCCCC1NC(CCCCCC)N2C(CCCCCC)N12 (stereo not drawn)
inactive: [1] 28.9% | [2] 16.8% | [3] -2.15% | [4] 0% | [5] 21.6% | [6] -2.7%

OCCC1=CCC1
inactive: [1] 3.05% | [2] 20.9% | [3] -3.35% | [4] 29.6% | [5] 4.95% | [6] 5.4%

Cc1nc(N)nc(C)c1N=Nc1cc(Cl)cc(Cl)c1
inactive: [1] -27.1% | [2] 4.15% | [3] -2.2% | [4] -32.9% | [5] 10.2% | [6] -7.85%

CC(C)CN(CC(=O)NC(=O)c1ccccc1)CC(C)C
inactive: [1] -2.1% | [2] -10.1% | [3] -12.2% | [4] -37.9% | [5] -4% | [6] -3.8%

CCCCCCCCCCCCCC(=O)OCC1OC(n2cc(F)c(=O)[nH]c2=O)C(N)C(OC(=O)CCCCCCCCCCCCC)C1O (stereo not drawn)
inactive: [1] 27.4% | [2] 7.4% | [3] 22.5% | [4] 35.3% | [5] 11.6% | [6] 24.1%

Clc1ccc2sc3c(c2c1)CCNC3
inactive: [1] 2.8% | [2] 0.1% | [3] -6.75% | [4] -31.4% | [5] -26% | [6] 13.6%

COC(=O)C1CC(=C(C)C)CCC1=O (stereo not drawn)
inactive: [1] 11.1% | [2] 2.15% | [3] 0.4% | [4] 11.2% | [5] 8.7% | [6] -1.7%

NCCCCC(C(=O)NCC(=O)O)N(C(=O)OCc1ccccc1)C(=O)OCc1ccccc1 (stereo not drawn)
inactive: [1] -2% | [2] -4.6% | [3] -0.55% | [4] -33.1% | [5] -2.2% | [6] -2.05%

N#CCN1CCOCCOCCN(CC#N)CCOCCOCC1
inactive: [1] 3.1% | [2] -0.75% | [3] 5.75% | [4] 19.7% | [5] 7.4% | [6] 42.1%

CCOC(=O)c1oc2ccc([N+](=O)[O-])c3c2c1CCC3
inactive: [1] 1.8% | [2] -1.95% | [3] -7% | [4] -2.35% | [5] -64% | [6] -8.05%

O=C(O)CNCCO
inactive: [1] -0.35% | [2] 7.75% | [3] 6.65% | [4] 0% | [5] 22.2% | [6] -0.25%

COc1cc(S(=O)(=O)O)ccc1N=N/C(=N\Nc1ccc(S(=O)(=O)O)cc1OC)C(N)=O
inactive: [1] -42.1% | [2] 5.55% | [3] 8.9% | [4] 18.6% | [5] -1.95% | [6] 7.7%

c1ccc2c(c1)ccc1nc3c4ccccc4c4ccccc4c3nc12
inactive: [1] 13.6% | [2] -2.85% | [3] -6.9% | [4] -3.45% | [5] 13% | [6] 13.8%

N=C(N)c1ccc(C(=N)N)cc1
inactive: [1] -16.4% | [2] -14.3% | [3] -20.3% | [4] -0.35% | [5] -0.75% | [6] -33.2%

NC(=O)/N=C/NC(N)=O
inactive: [1] 21.6% | [2] -14.3% | [3] 21.8% | [4] -5.3% | [5] -24.5% | [6] 2.65%

Cc1c2oc3c(C)ccc(C(=O)NCCc4ccccn4)c3nc-2c(C(=O)NCCc2ccccn2)c(N)c1=O
inactive: [1] 5.9% | [2] -8.05% | [3] 4.05% | [4] 4.9% | [5] -5.45% | [6] -6.9%

NC(=O)CNC(=O)[C@@H]1CC(OCCC(=O)O)CN1C(=O)C1CCCN1C(=O)OCc1ccccc1 (stereo partly drawn)
inactive: [1] 0.05% | [2] -0.8% | [3] 1.8% | [4] 6.25% | [5] 1.3% | [6] 6.75%

CCCCB1OB(CCCC)OB(CCCC)O1
inactive: [1] -1.65% | [2] -17.8% | [3] -6.2% | [4] 5.25% | [5] 7.15% | [6] 4.25%

CCCCCCCNC(=O)C(Cl)Cl
inactive: [1] 7.85% | [2] -16.8% | [3] -6.65% | [4] -2.55% | [5] 39.8% | [6] 7.4%

O=[N+]([O-])c1nccn1CCCN=c1c2ccccc2n(O)c2ccccc12
inactive: [1] 8.9% | [2] -16.4% | [3] -5.85% | [4] -5.8% | [5] -12.7% | [6] -33.4%

CCCC(=O)OCc1ccc(Cl)c(Cl)c1
inactive: [1] 21.6% | [2] 16% | [3] 9.45% | [4] 8% | [5] 9.15% | [6] -3.85%

CSc1ccc(NC(=O)C(Cl)Cl)cc1
inactive: [1] -3.35% | [2] 5.8% | [3] 5.1% | [4] 13% | [5] -15.3% | [6] 1.9%

CCOC(=O)c1ccc(NC(=O)Oc2ccc(C=O)cc2OC)cc1
inactive: [1] 5.7% | [2] 5.3% | [3] 7.85% | [4] 11% | [5] 20.1% | [6] 7.2%
